RPL19A-GFP yeast: alters RPL19A-GFP fluorescence in TOR pathway yeast screen | S. cerevisiae RPL19A-GFP strain, flow cytometry, 3 h; hits give low values | percent response vs DMSO, % at 10 µM | 330,000 compounds, 0.3% hits | AID 2025;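 active means percent response vs DMSO below 50%; inconclusive means fewer than 70 events counted for the yeast strain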;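 further: median channel GFP fluorescence of the barcoded RPL19A-GFP strain; ratio of sample median GFP to plate DMSO average so 100% = DMSO; lower means less RPL19A-GFP as with rapamycin TOR inhibition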
MEP2 TOR yeast: alters MEP2-GFP fluorescence in TOR pathway yeast screen; S. cerevisiae MEP2-GFP strain, flow cytometry GFP, 3 h; 100% = DMSO control level; GFP response vs DMSO, % at 10 µM; 330,000 compounds, 0.51% hits;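 active means GFP response versus DMSO above a set limit, roughly screen mean plus 3 SD, cut at about 180% in these data; inconclusive means fewer than 70 cells counted for a yeast strain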;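 further: median GFP fluorescence of the barcode-gated MEP2-GFP cells per well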
CIT2 TOR yeast: alters CIT2-GFP fluorescence in TOR pathway yeast screen. AID 2029. S. cerevisiae CIT2-GFP strain, flow cytometry, 3 h; 100 means same as DMSO wells. GFP response vs DMSO, % at 10 µM. 320,000 compounds, 0.065% hits;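 active means GFP response relative to DMSO above a set limit, near the screen mean plus 3 SD, cut at about 150% in these data; inconclusive means Fewer than 70 cells measured for a yeast strain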;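 further: ratio of well median GFP fluorescence to mean of DMSO wells on the plate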
AGP1-GFP MLPCN: yeast TOR pathway AGP1-GFP modulation; GFP response vs DMSO, % at 10 µM; AID 2066; 320,000 compounds, 0.02% hits; S. cerevisiae AGP1-GFP multiplex flow cytometry, 3 h; GFP as percent of DMSO wells;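 active means GFP response relative to DMSO above a set limit, near screen average plus 3 SD, cut at about 150% in these data; inconclusive means fewer than 70 cells counted for the yeast strain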;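 further: median GFP channel fluorescence of the gated AGP1 strain per well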
LAP4 TOR yeast: yeast TOR pathway LAP4-GFP modulation | S. cerevisiae LAP4-GFP multiplex, flow cytometry GFP, 3 h; median GFP as percent of DMSO wells | GFP response vs DMSO, % at 10 µM | 320,000 compounds, 0.34% hits;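 active means GFP response vs DMSO above a set limit, about the screen mean plus 3 SD, cut at about 150% in these data; inconclusive means under 70 cell events counted for the yeast strain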
Efflux pump mplx: inhibitors of Candida antifungal efflux pumps expressed in yeast. S. cerevisiae Candida pump triplex, Nile Red efflux. AID 485275. inhibition, % at 10 µM. 330,000 compounds, 0.44% hits;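 active means plate passing quality check with inhibition over a set limit, or well fluorescence over plate mean plus 4 SD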;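 further: Nile Red retained in pooled yeast measured as flow cytometry median fluorescence; 0% = buffer negative control and 100% = Enniatin B positive control; higher means more Nile Red kept so more efflux inhibition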
* = called active by the depositor; ? = inconclusive; / = no result shown; [ ] = remark or other dose. Compounds with a hit are over-represented: about 1.3% of the library has one in this group of screens.

SMILES	RPL19A-GFP yeast	MEP2 TOR yeast	CIT2 TOR yeast	AGP1-GFP MLPCN	LAP4 TOR yeast	Efflux pump mplx
O=C(c1ccc2c(c1)OCO2)N1CCC(Cc2ccccc2)CC1	26*[may fluoresce violet]	273*[may fluoresce violet]	?	?	112	0
CC1CCC2(CC1)NC(=O)N(CC(=O)N1c3ccccc3CC1C)C2=O (stereo not given)	99	105	96	103	106	0
CCc1ccccc1NC(=O)COC(=O)C1C2CC3OC(=O)C1C3C2 (stereo not given)	49*[may fluoresce violet]	754*[may fluoresce violet]	?	24	101	0
O=C(NCCCN1CCOCC1)C(=O)N/N=C/c1ccc2c(c1)OCO2	47*[may fluoresce violet]	298*[may fluoresce violet]	?	?	105	1
CCCc1cc(=O)oc2cc(C)cc(OCC(=O)NCCN3CCOCC3)c12	101	97	100	96	96	0
O=C1CCCN1CCCNC(=S)Nc1cccc2ccccc12	98	91	103	99	95	0
CN(C)c1ccc(NC(=O)CSc2nc3ccccc3c(=O)n2CC2CCCO2)cc1 (stereo not given)	54	214*[may fluoresce violet]	?	?	78	0
CN(CC(=O)Nc1ccc(Cl)c(C(F)(F)F)c1)C(=O)C1(c2ccccc2)CC1	98	100	99	108	98	0
CCCCn1c(N)c(N(C)C(=O)c2cccc(-n3cnnn3)c2)c(=O)[nH]c1=O	99	106	107	101	97	0
O=C(O)CSCC(=O)N1N=C2/C(=C/c3ccccc3)CCCC2C1c1ccccc1 (stereo not given)	36*[may fluoresce violet]	263*[may fluoresce violet]	?	?	58	0
COCCCNC(=S)Nc1cccc(SC)c1	41*[may fluoresce violet]	243*[may fluoresce violet]	?	?	62	1
Cc1ccc(S(=O)(=O)Cn2nnnc2C(CC(C)C)N2CCC(C(N)=O)CC2)cc1 (stereo not given)	107	99	105	98	94	0
CC(=O)N1CCN(C(=S)Nc2ccc(Oc3ccccc3)cc2)CC1	94	99	96	94	109	0
CCOC(=O)c1cc(C)n(Cc2cccc(OC)c2OC)c1C	96	87	88	98	105	0
Cc1cccc(OCC(=O)NCCNC(=O)c2ccccn2)c1	31*[may fluoresce violet]	?	?	?	?	0
Oc1ccc(-c2csc(-c3ccccc3)n2)cc1O	90	97	101	88	206*	0
O=C(O)c1ccc(N/N=C/C(Br)=C/c2ccccc2)cc1	107	106	98	72	161*	0
COc1cc(C(=O)OCC(=O)N2CCN(C(C)=O)CC2)ccc1OCC(C)C	102	105	107	109	103	0
CN(C)S(=O)(=O)c1ccc(N2CCOCC2)c(C(=O)NCc2ccc3c(c2)OCO3)c1	102	105	96	105	98	0
CN1CCN(C(=O)c2ccc3c(c2)NC(=O)C(C)(C)O3)CC1	15*[may fluoresce violet]	259*[may fluoresce violet]	?	?	139	0
N=c1c(C(=O)NCc2ccco2)cc2c(=O)n3ccccc3nc2n1C1CCCC1	59	269*[may fluoresce violet]	?	81	89	0
CCSc1cc(N2CCCC2)nc(-c2ccccc2)n1	98	141	105	96	113	0
CC(C)c1ccc(NC(=O)CCNS(=O)(=O)c2ccc3[nH]c(=O)oc3c2)cc1	95	94	100	104	100	0
CC(C)NC(=O)N(C)C[C@@H]1Oc2c(NC(=O)Nc3ccccc3)cccc2C(=O)N([C@H](C)CO)C[C@H]1C	93	93	91	95	86	0
Cc1cccn2c(=O)c3cc(C(=O)NCCC4=CCCCC4)n(C)c3nc12	30*[may fluoresce violet]	124	?	?	83	0
SMILES	RPL19A-GFP yeast	MEP2 TOR yeast	CIT2 TOR yeast	AGP1-GFP MLPCN	LAP4 TOR yeast	Efflux pump mplx
CCOc1ncccc1C(=O)OCC(=O)NCCc1ccccc1	58	245*[may fluoresce violet]	?	?	57	0
C#CCOCCOCCOCCNc1nc(N2CCN(C(=O)CCCCCCCCCCNC(=O)[C@H](CCCCN)n3cc(C[C@@H](C)CC)nn3)CC2)nc(N2CCN(C(=O)CCCCCCCCCCNC(=O)[C@H](CCCN=C(N)N)n3cc(C[C@@H](C)CC)nn3)CC2)n1	63	114	99	99	198*	1
c1ccc(-c2nc(N3CCCCCC3)nc(-n3ccnc3)n2)cc1	101	103	90	82	130	0
CCc1cc(=O)oc2c(CN3CCCC3)c(O)c(Cl)cc12	33*	248*	94	68	83	0
CCOC(=O)N/C(N)=N/c1nc2ccccc2s1	89	108	86	89	168*	0
CN(CC(=O)Nc1ccc(F)cc1)C(=O)Cn1cnc2ccc(Cl)cc2c1=O	95	94	85	96	94	0
OC1(c2ccc(F)cc2)CSC(=Nc2cccnc2)N1Cc1ccco1 (stereo not given)	96	95	71	78	197*	0
Cc1c(C(=O)NN)nn(-c2ccc(Cl)cc2)c(=O)c1C#N	108	104	107	106	110	0
Cc1ccc(N(C(=O)CCCC(=O)Nc2ccccn2)C(C(=O)NC2CCCC2)c2ccc(O)cc2)cc1C (stereo not given)	87	238*	102	110	139	0
CCOc1cccc(NC(=O)c2cnccc2C(F)(F)F)c1	98	103	103	92	107	0
O=C(NCCN1CCOCC1)C1CC(=O)N(c2ccc(Cl)cc2)C1 (stereo not given)	104	102	109	105	97	0
O=C(NC(Cc1ccccc1)C(=O)O)/C(=C/c1ccc(Cl)cc1)NC(=O)c1ccccc1 (stereo not given)	108	101	101	101	92	0
Nc1nc(-c2ccccc2)c(C(=O)Nc2ccccc2)s1	16*[may fluoresce violet]	?	?	?	133	0
Cc1cc(O)c(C(=O)/C=C/c2cccc([N+](=O)[O-])c2)c(=O)o1	92	89	103	111	128	0
O=C1NCCN(Cc2ccc(Cl)c(F)c2)C1CC(=O)N1CCCCO1 (stereo not given)	105	108	107	103	99	0
O=C(CSc1ccccc1)Nc1ccc(-c2nc3ccccc3[nH]2)cc1	106	104	95	100	98	0
CCOC(=O)C1CCCN(C(=O)c2ccc(-c3ccc([N+](=O)[O-])cc3)o2)C1 (stereo not given)	96	79	70	84	169*	0
COC(=O)C1=C(C)NC(C)=C(C(=O)OC)C1c1ccc(-c2cccc(Cl)c2Cl)o1	101	106	96	99	109	0
CCOC(=O)c1cc(S(=O)(=O)N2CCN(C(=O)OCC)CC2)cn1C	95	200*	95	27	86	0
COc1cc(C=C(c2nc3ccccc3s2)c2nc3ccccc3s2)ccc1O	100	110	98	94	86	0

Bioassay records deposited in PubChem by NMMLSC.
